# Measured values reported in PubChem BioAssay AID1159580 (chemical genetic matrix, 2015).
# Hit rate of the full screen: of about 5,500 compounds, about 2,000 (36%) were called active. Another 18% or so got no clear call; they are omitted. This is one part of the list. A number with no mark means an inactive call. Rule as the data show it: active = normalized growth mostly below about 0.91 (no sharp cut-off); inconclusive = no clear call, values can overlap the other calls; inactive = mostly above about 0.92.
# Assay: chemical genetic growth profiling, strain panel (AID 1159580);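 also: tested at 20 µM; growth read once vehicle control cultures reached saturation at 30 °C; 1 = growth at the plate median or of vehicle wells; lower values mean less growth of the strain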
# Details: S. cerevisiae deletion strains, growth OD
# [1] = locus YAL013W, strain DEP1, hits give low values
# [2] = locus YAL040C, strain CLN3, hits give low values
# [3] = locus YCL061C, strain MRC1 (second series), hits give low values
# [4] = locus YDR150W, strain NUM1, hits give low values
# [5] = locus YDR363W, strain ESC2, hits give low values
# [6] = locus YER002W, strain NOP16, hits give low values
# [7] = locus YHR030C, strain SLT2, hits give low values
# [8] = locus YHR079C, strain IRE1, hits give low values
# [9] = locus YJL095W, strain BCK1, hits give low values
# [10] = locus YJR066W, strain TOR1, hits give low values
# [11] = locus YJR075W, strain HOC1, hits give low values
# [12] = locus YLR113W, strain HOG1, hits give low values
# [13] = locus YMR263W, strain SAP30, hits give low values
# [14] = locus YNL175C, strain NOP13, hits give low values
# [15] = locus YNL183C, strain NPR1, hits give low values
# [16] = locus YNL197C, strain WHI3, hits give low values
# [17] = locus YNL224C, strain SQS1, hits give low values
# [18] = locus YOR083W, strain WHI5 (second series), hits give low values
# [19] = locus YOR231W, strain MKK1, hits give low values
# [20] = locus YPL256C, strain CLN2, hits give low values
# [21] = locus YGR229C, strain SMI1, hits give low values
smiles,measurement,setting,value
Nc1nc2ccc(OC(F)(F)F)cc2s1,normalized growth,[1],0.937
same,normalized growth,[2],0.985
same,normalized growth,[3],0.979
same,normalized growth,[4],0.954
same,normalized growth,[5],0.943
same,normalized growth,[6],0.979
same,normalized growth,[7],1.02
same,normalized growth,[8],1.02
same,normalized growth,[9],0.961
same,normalized growth,[10],0.956
same,normalized growth,[11],0.918
same,normalized growth,[12],0.94
same,normalized growth,[13],0.988
same,normalized growth,"locus YMR307W, strain GAS1, hits give low values",0.856 (active)
same,normalized growth,[14],0.975
same,normalized growth,[15],0.944
same,normalized growth,[16],0.988
same,normalized growth,[17],0.979
same,normalized growth,[18],0.938
same,normalized growth,[19],0.999
same,normalized growth,"locus YPL055C, strain LGE1, hits give low values",0.829 (active)
same,normalized growth,[20],1.02
OCc1ccc(-c2nn(Cc3ccccc3)c3ccccc23)o1,normalized growth,[1],0.925
same,normalized growth,[2],1.06
same,normalized growth,[3],1
same,normalized growth,[4],1.02
same,normalized growth,[5],1.01
same,normalized growth,[6],0.988
same,normalized growth,"locus YGR078C, strain PAC10, hits give low values",0.986
same,normalized growth,[21],0.841 (active)
same,normalized growth,[13],0.991
same,normalized growth,[14],0.977
same,normalized growth,[16],0.972
same,normalized growth,[17],0.981
same,normalized growth,[18],0.95
same,normalized growth,"locus YPL241C, strain CIN2, hits give low values",1.02
O=C(O)c1nn(Cc2ccc(Cl)cc2Cl)c2ccccc12,normalized growth,[1],1
same,normalized growth,[2],1.05
same,normalized growth,[3],0.99
same,normalized growth,[4],1.02
same,normalized growth,[5],0.972
same,normalized growth,[6],0.956
same,normalized growth,[21],1.03
same,normalized growth,[11],1.02
same,normalized growth,[13],1
same,normalized growth,"locus YNL128W, strain TEP1, hits give low values",0.969
same,normalized growth,"locus YNL153C, strain GIM3, hits give low values",1.02
same,normalized growth,[14],0.935
same,normalized growth,[16],0.964
same,normalized growth,[17],0.996
same,normalized growth,"locus YNL322C, strain KRE1, hits give low values",0.998
same,normalized growth,[18],0.994
CN(C)CCCOc1nn(Cc2ccccc2)c2ccccc12,normalized growth,[7],0.972
same,normalized growth,[8],0.968
same,normalized growth,[9],0.979
same,normalized growth,[10],0.954
same,normalized growth,[12],0.956
same,normalized growth,[15],0.922
same,normalized growth,[19],0.967
same,normalized growth,[20],0.991
